Measured values as given in PubChem BioAssay (Tox21).
A number with no mark means an inactive call. Records with an inconclusive call do not appear. Where a call stands in place of a potency, no number is given. Active and inactive are the calls of the source. Unless noted, calls come from the whole dose curve; as a rule, active = well fitted curve in the direction sought with a large enough effect in the repeat runs; inconclusive = weak or mixed curves; inactive = no such curve, though single readings can be large; an effect the other way counts as inactive or inconclusive.

Experiments:
[1] = qHTS assay to identify small molecule antagonists of the estrogen receptor alpha (ER-alpha) signaling pathway using the BG1 cell line in the presence of 0.1 nM 17-beta-estradiol - cell viability counter screen (AID 1259241); note: nearly all actives have a fitted effect of over 40% in size
Procedure, shortened: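 Measures cytotoxicity alongside the ER-alpha antagonist readout: VM7Luc4E2 cells, charcoal-stripped serum, 0.1 nM 17beta-estradiol final, 22 hr compound incubation at 37C, CellTiter-Fluor fluorescence.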

[2] = qHTS assay to identify small molecule antagonists of the androgen receptor (AR) signaling pathway using the MDA cell line in the presence of 0.5 nM R1881 - cell viability counter screen (AID 1259242); note: nearly all actives have a fitted effect of over 45% in size
Procedure, shortened: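 Human breast carcinoma MDA-kb2 cells, cultured without CO2, receive compounds alongside 0.5 nM (final) R1881 agonist. After 16 hr at 37C, viability is taken as live-cell protease signal.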

[3] = biological target: Androgen receptor (Homo sapiens) (UniProt P10275); assay: qHTS assay to identify small molecule antagonists of the androgen receptor (AR) signaling pathway using the MDA cell line in the presence of 0.5 nM R1881 (AID 1259243); note: nearly all actives have a fitted effect of over 50% in size
Androgen receptor (Homo sapiens), sequence (P10275 whole entry, looked up): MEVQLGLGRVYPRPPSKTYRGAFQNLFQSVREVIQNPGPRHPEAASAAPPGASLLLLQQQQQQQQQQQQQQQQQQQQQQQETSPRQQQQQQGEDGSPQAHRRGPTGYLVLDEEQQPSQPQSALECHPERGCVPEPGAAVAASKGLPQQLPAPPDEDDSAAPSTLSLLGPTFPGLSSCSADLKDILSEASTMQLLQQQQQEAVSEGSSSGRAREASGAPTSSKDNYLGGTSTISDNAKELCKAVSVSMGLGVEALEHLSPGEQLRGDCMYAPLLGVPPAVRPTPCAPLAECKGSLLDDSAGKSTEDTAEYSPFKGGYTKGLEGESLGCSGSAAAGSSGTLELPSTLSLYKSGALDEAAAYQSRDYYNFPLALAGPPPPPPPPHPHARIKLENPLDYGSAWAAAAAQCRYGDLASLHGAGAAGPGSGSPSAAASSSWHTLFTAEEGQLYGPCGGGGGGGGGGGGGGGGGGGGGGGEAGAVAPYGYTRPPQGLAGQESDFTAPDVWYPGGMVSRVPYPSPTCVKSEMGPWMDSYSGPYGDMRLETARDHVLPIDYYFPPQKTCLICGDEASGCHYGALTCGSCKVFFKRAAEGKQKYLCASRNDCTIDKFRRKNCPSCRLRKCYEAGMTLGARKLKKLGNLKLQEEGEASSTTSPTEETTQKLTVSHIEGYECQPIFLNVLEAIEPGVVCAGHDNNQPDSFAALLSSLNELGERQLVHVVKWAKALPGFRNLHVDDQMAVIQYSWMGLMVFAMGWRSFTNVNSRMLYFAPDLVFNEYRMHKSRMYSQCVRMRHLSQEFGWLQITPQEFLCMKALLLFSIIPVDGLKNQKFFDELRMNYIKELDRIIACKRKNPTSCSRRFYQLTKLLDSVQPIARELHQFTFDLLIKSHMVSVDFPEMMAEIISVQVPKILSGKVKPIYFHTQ
Procedure, shortened: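 Cells: MDA-kb2 (MMTV-luc). Stimulus: 0.5 nM R1881. Time: 16 hr, 37C, no CO2. Detection: ONE-Glo luminescence after 30 min at RT.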

[4] = qHTS assay to identify small molecule phospholipidosis (PLD) inducers (AID 1259344; active = well fitted curve in the direction sought with a large enough effect; an effect the other way counts as inactive or inconclusive)
Procedure, shortened: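 Cells (HepG2, 900 per well) attach for 4 h, receive LipidTOX Red and compound together, incubate 24 h at 37 C, are fixed 30 min with paraformaldehyde/Hoechst, then imaged at one site per well.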

[5] = qHTS assay to identify small molecule HDAC inhibitors (AID 1259364);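 note: wild-type HCT-116 cells with endogenous class I/II HDAC activity; top concentration of the series differs between compounds; nearly all actives have a fitted effect of over 45% in size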
Procedure, shortened: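 After a 2 hr compound incubation (37C, 5% CO2), HCT-116 cells seeded at 1,500/well the day before received HDAC-Glo reagent; signal read as luminescence after 30 min at room temperature.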

[6] = qHTS assay to identify small molecule HDAC inhibitors - cell viability counter screen (AID 1259365); note: series mostly up to about 92 µM; nearly all actives have a fitted effect of over 50% in size
Procedure, shortened: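 Following a 2hr exposure of overnight-plated wild-type HCT-116 cells to DMSO-delivered compounds, CellTiter-Glo was added and luminescence recorded after 30min at room temperature.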

[7] = qHTS assay to identify small molecule agonists of the sonic hedgehog signaling (Shh) pathway - cell viability counter screen (AID 1259366); note: nearly all actives have a fitted effect of over 50% in size
Procedure, shortened: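 After a 4hr attachment at 37C, NIH/3T3 cells bearing an integrated Gli1-driven luciferase reporter were dosed with compounds. Treatment lasted 24hr, with the final hour including CellTiter-Fluor for a fluorescence viability measurement.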

[8] = qHTS assay to identify small molecule antagonists of the sonic hedgehog signaling (Shh) pathway - cell viability counter screen (AID 1259367); note: nearly all actives have a fitted effect of over 55% in size
Procedure, shortened: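 Cytotoxicity was assessed in parallel with Shh reporter activity by measuring live-cell protease fluorescence (CellTiter-Fluor) in NIH/3T3 cells stably carrying Gli1-Luc, treated with compound under conditioned medium stimulation for 23 hr plus 1 hr reagent incubation.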

[9] = qHTS assay to identify small molecule agonists of the sonic hedgehog signaling (Shh) pathway (AID 1259368; calls by dose curve;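 note: NIH/3T3-derived 3T3Gli1-Luc cells carrying a stable Gli1-driven firefly luciferase reporter; series mostly up to about 92 µM; nearly all actives have a fitted effect of over 15% in size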)
Procedure, shortened: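 Stable NIH/3T3 Gli1-Luc reporter clone; 24 hr cpd exposure after a 4 hr settling period; luminescence endpoint.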

[10] = qHTS assay to identify small molecule agonists of the androgen receptor (AR) signaling pathway in the presence of an antagonist - cell viability counter screen (AID 1259379);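 note: MDA-kb2 human breast cancer cells carrying an MMTV luciferase reporter; series mostly up to about 92 µM; nearly all actives have a fitted effect of over 25% in size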
Procedure, shortened: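 Counter screen for cell viability run in parallel with the AR agonist-mode luciferase assay. MDA-kb2 cells were co-treated with nilutamide (3.0uM final) and compounds, then incubated 16 hr at 37C, and CellTiter-Fluor fluorescence was measured.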

[11] = qHTS assay to identify small molecule agonists of the estrogen receptor beta (ER-beta) signaling pathway - cell viability counter screen (AID 1259380); note: nearly all actives have a fitted effect of over 30% in size
Procedure, shortened: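 In this qHTS counter screen, HEK293T cells carrying an ER-beta/UAS beta-lactamase reporter, grown in 2% charcoal-stripped FBS, received compound for 16 hr; ATP-based CellTiter-Glo luminescence was then read after 30 min at room temperature.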

[12] = biological target: Androgen receptor (Homo sapiens) (UniProt P10275); assay: qHTS assay to identify small molecule agonists of the androgen receptor (AR) signaling pathway in the presence of an antagonist (AID 1259381; calls by dose curve; note: nearly all actives have a fitted effect of over 15% in size)
Procedure, shortened: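 AR antagonist background: nilutamide 3.0uM final. Cell line: MDA-kb2, MMTV-driven luciferase, responsive to both AR and GR. Exposure 16hr, 37C, no CO2; ONE-Glo luminescence.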

[13] = qHTS assay to identify small molecule antagonists of the estrogen receptor beta (ER-beta) signaling pathway - cell viability counter screen (AID 1259382); note: series mostly up to about 92 µM; nearly all actives have a fitted effect of over 55% in size
Procedure, shortened: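 HEK293T ER-beta-UAS-bla, 2% charcoal-stripped FBS; compounds + 1nM E2 16 hr 37C; CellTiter-Glo luminescence, 30 min RT.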

[14] = biological target: Estrogen receptor (Homo sapiens) (UniProt P03372); assay: qHTS assay to identify small molecule agonists of the estrogen receptor alpha (ER-alpha) signaling pathway in the presence of an antagonist (AID 1259383; calls by dose curve; note: top concentration of the series differs between compounds; nearly all actives have a fitted effect of over 15% in size)
Estrogen receptor (Homo sapiens), sequence (P03372 whole entry, looked up): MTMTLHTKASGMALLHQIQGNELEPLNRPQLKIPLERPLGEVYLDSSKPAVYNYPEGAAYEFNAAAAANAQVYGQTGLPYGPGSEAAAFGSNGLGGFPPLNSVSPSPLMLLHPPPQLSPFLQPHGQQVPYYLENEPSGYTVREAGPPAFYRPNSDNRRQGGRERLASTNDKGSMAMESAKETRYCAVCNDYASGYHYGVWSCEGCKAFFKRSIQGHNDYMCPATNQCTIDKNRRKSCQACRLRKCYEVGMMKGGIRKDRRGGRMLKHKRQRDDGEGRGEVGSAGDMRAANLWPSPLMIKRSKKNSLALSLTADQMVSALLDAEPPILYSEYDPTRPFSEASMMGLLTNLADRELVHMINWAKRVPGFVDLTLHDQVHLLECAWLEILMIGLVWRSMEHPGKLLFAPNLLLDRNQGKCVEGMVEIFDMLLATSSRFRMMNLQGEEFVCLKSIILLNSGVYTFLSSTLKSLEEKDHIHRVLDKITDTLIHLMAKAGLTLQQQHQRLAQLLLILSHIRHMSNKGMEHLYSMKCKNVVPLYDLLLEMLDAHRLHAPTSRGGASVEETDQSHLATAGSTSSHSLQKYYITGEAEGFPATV
Procedure, shortened: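 ER-alpha agonism measured under antagonist challenge: 10.0nM ICI-182,780 (final) plus compound, 15 concentrations, 22hr, VM7Luc4E2 ERE-luciferase cells. Read by luminescence.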

[15] = qHTS assay to identify small molecule agonists or antagonists of the thyroid stimulating hormone receptor (TSHR) signaling pathway - wild type cell line counter screen (AID 1259384; calls by dose curve)
Procedure, shortened: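 Wild-type HEK293 cells were plated 18 h at 37 C/5% CO2, pin-dosed with compound plus Ro20-1724 medium, held 30 min at room temperature, then given cAMP-d2 and anti-cAMP-cryptate; fluorescence was read after 1 h. Fifteen concentrations, triplicate.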

[16] = biological target: Thyrotropin receptor (Homo sapiens) (UniProt P16473); assay: qHTS assay to identify small molecule antagonists of the thyroid stimulating hormone receptor (TSHR) signaling pathway (AID 1259385; calls by dose curve; note: nearly all actives have a fitted effect of over 20% in size)
Thyrotropin receptor (Homo sapiens), sequence (P16473 whole entry, looked up): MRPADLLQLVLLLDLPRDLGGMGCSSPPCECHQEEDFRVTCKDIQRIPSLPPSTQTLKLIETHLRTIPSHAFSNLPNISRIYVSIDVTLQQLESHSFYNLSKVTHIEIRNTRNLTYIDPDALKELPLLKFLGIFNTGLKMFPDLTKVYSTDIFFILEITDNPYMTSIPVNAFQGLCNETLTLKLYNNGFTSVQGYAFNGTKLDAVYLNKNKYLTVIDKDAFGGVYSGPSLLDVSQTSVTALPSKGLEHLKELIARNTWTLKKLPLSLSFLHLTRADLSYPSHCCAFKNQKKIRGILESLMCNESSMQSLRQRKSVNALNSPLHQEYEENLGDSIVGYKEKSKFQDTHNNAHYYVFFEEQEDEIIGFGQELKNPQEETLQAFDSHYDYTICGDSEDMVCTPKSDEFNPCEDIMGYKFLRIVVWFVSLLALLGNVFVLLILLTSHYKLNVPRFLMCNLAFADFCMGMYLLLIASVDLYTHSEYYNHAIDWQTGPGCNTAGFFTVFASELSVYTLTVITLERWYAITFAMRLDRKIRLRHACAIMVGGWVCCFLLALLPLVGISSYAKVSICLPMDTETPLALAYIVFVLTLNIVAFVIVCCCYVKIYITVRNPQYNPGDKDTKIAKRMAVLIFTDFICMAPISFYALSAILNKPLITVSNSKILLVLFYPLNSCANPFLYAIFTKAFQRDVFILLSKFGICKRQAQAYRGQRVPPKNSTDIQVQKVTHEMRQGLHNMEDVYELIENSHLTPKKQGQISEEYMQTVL
Procedure, shortened: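 TSHR-HEK293 cells were plated and held 18 h at 37C/5% CO2, then given compound plus Ro20-1724 and stimulated with TSH at 1.5 ng/mL final. After 30 min at room temperature, cAMP was detected with cAMP-d2/anti-cAMP-cryptate (1 h) by fluorescence.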

[17] = biological target: Estrogen receptor (Homo sapiens) (UniProt P03372); assay: qHTS assay to identify small molecule antagonists of the estrogen receptor alpha (ER-alpha) signaling pathway using the BG1 cell line in the presence of 0.1 nM 17-beta-estradiol (AID 1259244); note: nearly all actives have a fitted effect of over 50% in size
Procedure, shortened: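 Seeding of stripped-serum-adapted VM7Luc4E2 cells, 24 h attachment, compound transfer, then 0.1 nM final 17beta-estradiol; after 22 h incubation, ONE-Glo reagent and luminescence reading.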

[18] = qHTS assay to identify small molecule antagonists of the sonic hedgehog signaling (Shh) pathway (AID 1259369; calls by dose curve; note: nearly all actives have a fitted effect of over 45% in size; note: potency is the fitted concentration of half-maximal effect)
Procedure, shortened: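 Gli1 transcriptional reporter (firefly Luc) in NIH/3T3 background, conditioned-medium activated. 24hr exposure, luminescence endpoint.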

[19] = biological target: Estrogen receptor beta (Homo sapiens) (UniProt Q92731); assay: qHTS assay to identify small molecule agonists of the estrogen receptor beta (ER-beta) signaling pathway (AID 1259377; active = well fitted activation curve with a large enough effect in the signal ratio in the repeat runs, not every such curve was filed as active; the % refers to the signal ratio)
Estrogen receptor beta (Homo sapiens), sequence (Q92731 whole entry, looked up): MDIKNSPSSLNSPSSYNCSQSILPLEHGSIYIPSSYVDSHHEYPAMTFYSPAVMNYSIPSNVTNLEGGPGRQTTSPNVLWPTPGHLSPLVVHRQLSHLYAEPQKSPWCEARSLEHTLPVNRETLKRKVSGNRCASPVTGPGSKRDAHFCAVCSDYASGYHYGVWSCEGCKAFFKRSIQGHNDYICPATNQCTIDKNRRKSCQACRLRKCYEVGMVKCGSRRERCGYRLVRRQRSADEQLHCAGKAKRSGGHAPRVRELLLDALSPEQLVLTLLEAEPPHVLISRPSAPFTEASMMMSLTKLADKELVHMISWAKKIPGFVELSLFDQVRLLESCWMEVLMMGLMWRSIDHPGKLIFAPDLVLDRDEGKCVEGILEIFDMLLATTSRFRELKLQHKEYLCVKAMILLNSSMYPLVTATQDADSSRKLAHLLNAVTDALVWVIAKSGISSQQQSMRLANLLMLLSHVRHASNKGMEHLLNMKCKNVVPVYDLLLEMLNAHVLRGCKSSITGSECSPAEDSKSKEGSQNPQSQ
Procedure, shortened: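 In HEK293T cells bearing a UAS-beta-lactamase reporter under ER-beta control, DMSO-delivered compounds were incubated for 16 hr at 37C. Activity was detected as fluorescence 2 hours after LiveBLAzer B/G FRET substrate addition.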

[20] = biological target: Estrogen receptor beta (Homo sapiens) (UniProt Q92731); assay: qHTS assay to identify small molecule antagonists of the estrogen receptor beta (ER-beta) signaling pathway (AID 1259378; active = well fitted inhibition curve with a large enough effect in the signal ratio in the repeat runs, not every such curve was filed as active; the % refers to the signal ratio)
Procedure, shortened: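 ER-beta-UAS-bla HEK293T (GripTite) cells in 2% charcoal-stripped FBS medium were preincubated 6 hr at 37C, dosed with compound, then stimulated with 1 nM E2 (final) for 16 hr; beta-lactamase reporter read by B/G FRET fluorescence after 2 hr substrate loading.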

Row | Compound | outcome [1] | outcome [2] | Potency [3] | outcome [4] | Potency [5] | outcome [6] | Potency [7] | Potency [8] | outcome [9] | Potency [10] | Potency [11] | Potency [12] | outcome [13] | outcome [14] | outcome [15] | outcome [16] | outcome [17] | Potency [18] | Potency [19] | Potency [20]
1 | Nc1c2c(nc3c1CCC3)CCCC2 | inactive | inactive | inactive | inactive | inactive | inactive | inactive | inactive | inactive | inactive | inactive | inactive | inactive | inactive | inactive | inactive | – | – | – | –
2 | Cc1ccc(C(=O)c2ccc(CC(=O)O)n2C)cc1 | inactive | inactive | inactive | inactive | – | inactive | inactive | inactive | inactive | inactive | inactive | inactive | inactive | inactive | inactive | – | inactive | inactive | – | –
3 | CCOC(=O)OC(C)OC1=C(C(=O)Nc2ccccn2)N(C)S(=O)(=O)c2ccccc21 (centres undefined) | inactive | inactive | – | inactive | inactive | inactive | inactive | inactive | inactive | inactive | inactive | – | inactive | inactive | inactive | inactive | inactive | inactive | inactive | inactive
4 | CO[C@@]1(NC(=O)CSC[C@@H](N)C(=O)O)C(=O)N2C(C(=O)O)=C(CSc3nnnn3C)CS[C@@H]21 | inactive | inactive | inactive | – | inactive | inactive | inactive | inactive | inactive | inactive | inactive | inactive | – | inactive | inactive | inactive | inactive | inactive | – | –
5 | CCCCCCCC1CCCC1=O (centres undefined) | inactive | inactive | inactive | – | inactive | inactive | inactive | inactive | inactive | inactive | inactive | inactive | inactive | inactive | inactive | inactive | – | – | inactive | inactive
6 | C=C[Si](OC(C)=O)(OC(C)=O)OC(C)=O | inactive | inactive | inactive | – | inactive | inactive | inactive | – | inactive | inactive | inactive | inactive | – | inactive | inactive | inactive | – | 30.6 µM (active) | – | –
7 | Cc1ccc(C(=O)Nc2ccc(S(=O)(=O)O)c3cc(S(=O)(=O)O)cc(S(=O)(=O)O)c23)cc1NC(=O)c1cccc(NC(=O)Nc2cccc(C(=O)Nc3cc(C(=O)Nc4ccc(S(=O)(=O)O)c5cc(S(=O)(=O)O)cc(S(=O)(=O)O)c45)ccc3C)c2)c1 | inactive | inactive | – | inactive | inactive | inactive | inactive | inactive | inactive | inactive | inactive | – | inactive | inactive | inactive | inactive | inactive | inactive | – | –
8 | CCN[C@H]1C[C@H](C)S(=O)(=O)c2sc(S(N)(=O)=O)cc21 | inactive | inactive | – | inactive | inactive | inactive | inactive | inactive | inactive | inactive | inactive | – | – | inactive | inactive | – | inactive | inactive | inactive | inactive
